We go through 40 compounds from PubChem BioAssay (NCATS).

Records with an inconclusive call do not appear. Entries that show only a call come without a potency. Active and inactive are the calls of the source. Calls follow the shape of the dose curve; as a rule, active = well fitted inhibition curve with a large enough effect; inconclusive = small, poorly fitted or top-dose-only effect; inactive = flat fitted curve, though single readings scatter.

Voltage-gated inwardly rectifying potassium channel KCNH2 (Homo sapiens), sequence (Q12809 whole entry, looked up): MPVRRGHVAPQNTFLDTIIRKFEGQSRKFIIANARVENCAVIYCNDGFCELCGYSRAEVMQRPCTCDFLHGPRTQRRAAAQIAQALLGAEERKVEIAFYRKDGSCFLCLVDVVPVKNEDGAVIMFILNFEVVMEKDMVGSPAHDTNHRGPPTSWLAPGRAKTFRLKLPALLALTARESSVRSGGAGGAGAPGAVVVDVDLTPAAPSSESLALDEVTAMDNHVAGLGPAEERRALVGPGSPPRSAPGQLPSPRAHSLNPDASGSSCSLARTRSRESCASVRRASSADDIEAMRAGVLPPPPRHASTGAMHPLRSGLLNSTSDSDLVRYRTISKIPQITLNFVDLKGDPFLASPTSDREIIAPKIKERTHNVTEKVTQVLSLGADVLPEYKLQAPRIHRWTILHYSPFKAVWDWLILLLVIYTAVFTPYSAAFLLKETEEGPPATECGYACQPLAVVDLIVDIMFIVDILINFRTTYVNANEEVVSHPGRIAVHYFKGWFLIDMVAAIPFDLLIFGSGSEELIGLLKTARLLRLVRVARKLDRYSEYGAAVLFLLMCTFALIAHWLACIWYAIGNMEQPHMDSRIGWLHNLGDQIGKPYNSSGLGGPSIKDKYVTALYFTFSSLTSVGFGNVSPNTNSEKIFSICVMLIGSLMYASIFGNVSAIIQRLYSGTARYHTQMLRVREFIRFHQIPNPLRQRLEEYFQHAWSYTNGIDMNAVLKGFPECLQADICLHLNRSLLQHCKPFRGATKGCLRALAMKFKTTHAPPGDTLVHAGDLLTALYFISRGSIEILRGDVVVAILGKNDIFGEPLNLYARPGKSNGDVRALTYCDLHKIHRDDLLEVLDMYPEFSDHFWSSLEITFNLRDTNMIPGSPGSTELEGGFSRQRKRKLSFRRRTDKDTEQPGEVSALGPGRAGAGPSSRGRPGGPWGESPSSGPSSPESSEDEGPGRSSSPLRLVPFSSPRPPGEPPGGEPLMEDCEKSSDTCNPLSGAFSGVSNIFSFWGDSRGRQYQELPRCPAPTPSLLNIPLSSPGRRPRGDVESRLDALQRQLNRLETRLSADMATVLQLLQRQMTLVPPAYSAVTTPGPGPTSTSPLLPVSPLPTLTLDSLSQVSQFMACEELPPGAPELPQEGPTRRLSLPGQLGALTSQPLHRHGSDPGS
Luciferin 4-monooxygenase (Photinus pyralis), sequence (P08659 whole entry, looked up): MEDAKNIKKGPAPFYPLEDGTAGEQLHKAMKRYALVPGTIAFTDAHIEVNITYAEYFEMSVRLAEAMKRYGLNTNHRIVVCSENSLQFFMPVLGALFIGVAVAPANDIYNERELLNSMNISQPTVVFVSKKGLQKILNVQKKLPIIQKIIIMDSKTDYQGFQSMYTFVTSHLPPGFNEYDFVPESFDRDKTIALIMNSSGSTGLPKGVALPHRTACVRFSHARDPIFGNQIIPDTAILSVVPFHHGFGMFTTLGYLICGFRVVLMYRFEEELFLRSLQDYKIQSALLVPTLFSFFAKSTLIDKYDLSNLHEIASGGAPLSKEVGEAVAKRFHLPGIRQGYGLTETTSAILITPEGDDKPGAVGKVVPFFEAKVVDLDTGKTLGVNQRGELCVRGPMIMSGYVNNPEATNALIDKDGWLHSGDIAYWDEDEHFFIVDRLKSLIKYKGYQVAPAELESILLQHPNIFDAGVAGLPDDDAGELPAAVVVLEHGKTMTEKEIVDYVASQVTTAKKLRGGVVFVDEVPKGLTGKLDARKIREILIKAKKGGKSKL

One experiment concerns the target Voltage-gated inwardly rectifying potassium channel KCNH2 (Homo sapiens) (UniProt Q12809). The experiment is described as follows: qHTS Assay for Small Molecule Inhibitors of the Human hERG Channel Activity (AID 588834).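 Also: lower thallium flux fluorescence means stronger hERG block; nearly all actives have a fitted effect of over 50% in size.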 Also: potency is read from the fitted curve at half-maximal effect. Conditions: U2OS BacMam hERG, FluxOR thallium flux fluorescence; series mostly up to 46.1 µM. In short, it runs like this: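 Measured: FluxOR fluorescence after thallium stimulation in U2OS cells transduced with hERG by baculovirus. Compounds pre-incubated around 10 min; medium Opti-MEM with 2% FCS. AC50 from Hill equation.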
Regarding `CCOC(=O)/C=C(C)/C=C/C=C(C)/C=C/c1c(C)cc(OC)c(C)c1C`, the Potency result was “inactive”.

Turning to `CCOC(=O)c1cccc(N)c1`, the Potency result is “inactive”.

On to `Cc1c(N(C)CS(=O)(=O)O)c(=O)n(-c2ccccc2)n1C`, for which the Potency result is “inactive”.

Regarding `NCCc1ccn[nH]1`, the Potency result was “inactive”.

On to `O=C1c2ccccc2C(=O)C1c1ccccc1`, for which the Potency result is “inactive”.

As for `NC(CO)(CO)CO`, the Potency result is “inactive”.

As to `C#C[C@]1(OC(C)=O)CC[C@H]2[C@@H]3CCC4=C[C@@H](OC(C)=O)CC[C@@H]4[C@H]3CC[C@@]21C`, the Potency entry is “inactive”.

For `O=C(COc1ccc(Cl)cc1)N1CCN(Cc2ccc3c(c2)OCO3)CC1`, the Potency is 15.8 µM (active).

`CN(C)CCCOc1nn(Cc2ccccc2)c2ccccc12`: the Potency is 5.01 µM (active).

Take `CCCCN1CCCC1C(=O)Nc1c(C)cc(C)cc1C` (stereo not given): the Potency result was “inactive”.

Regarding `CCCCc1nc(Cl)c(CO)n1Cc1ccc(-c2ccccc2-c2nn[nH]n2)cc1`, the Potency result is “inactive”.

Consider `C[C@H](O)C(=O)Nc1c(I)c(C(=O)NC(CO)CO)c(I)c(C(=O)NC(CO)CO)c1I`, for which the Potency entry was “inactive”.

In the case of `C[C@@H](CN(C)C)CN1c2ccccc2Sc2ccccc21`, the Potency was 6.31 µM (active).

With `CCN(CC)C(=O)N1CCN(C)CC1`, the Potency entry was “inactive”.

In the case of `C[C@]12C=CC(=O)C=C1[C@@H](F)C[C@@H]1[C@@H]2[C@@H](O)C[C@@]2(C)[C@H]1CC[C@]2(O)C(=O)CO`, the Potency entry was “inactive”.

Turning to `CCCCC(CC)CN=C(N)NC(N)=NCCCCCCN=C(N)NC(N)=NCC(CC)CCCC` (stereo not given), the Potency result is “inactive”.

Consider `CCCCCCCCCCCCCCCC[N+](C)(C)CCN(Cc1ccc(OC)cc1)c1ncccn1`, for which the Potency was 1.41 µM (active).

Take `O=C1OC2(c3ccc(O)cc3Oc3cc(O)ccc32)c2ccccc21`: the Potency was 0.631 µM (active).

In the case of `Cc1c(C)n(CCN(C)C)c2ccc(C(=O)OCCN(C)C)cc12`, the Potency result is “inactive”.

As for `O=C1[C@H]2CCCC[C@H]2C(=O)N1CCCCN1CCN(c2nsc3ccccc23)CC1`, the Potency was 5.01 µM (active).

The target in the next experiment is Luciferin 4-monooxygenase (Photinus pyralis) (UniProt P08659). Nature of the experiment: Biochemical firefly luciferase enzyme assay for NPC (AID 624030).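 Also: purified P. pyralis luciferase at 10 nM with luciferin and ATP substrate; nearly all actives have a fitted effect of over 70% in size.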 The note with it: purified P. pyralis luciferase, luminescence, 5 min; series mostly up to 58.6 µM. In short, it runs like this:
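Counter-screen for direct inhibition of the luciferase enzyme by approved-drug library compounds, run at 10 nM enzyme in 50 mM Tris acetate (final). Luminescence was read within 5 min of enzyme-buffer addition and normalized to PTC124 versus DMSO (0%).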
Take `CCCCCCCCCCCCCCCCCC(=O)OCC(O)CO` (stereo not given): the Potency entry is “inactive”.

For `CC(=O)OCC(=O)NCCCOc1cccc(CN2CCCCC2)c1`, the Potency result was “inactive”.

With `C#C[C@]1(O)CC[C@H]2[C@@H]3CCc4cc(OC5CCCC5)ccc4[C@H]3CC[C@@]21C`, the Potency result was “inactive”.

Consider `COc1cc(-c2ccc(=O)[nH]n2)ccc1OC(F)F`, for which the Potency result was “inactive”.

Consider `Cc1c(C(N)=O)cc([N+](=O)[O-])cc1[N+](=O)[O-]`, for which the Potency result was “inactive”.

Take `CCN(CC)CCNC(=O)COc1ccc(Cl)cc1`: the Potency result is “inactive”.

Take `CCCCCC=CCC=CCCCCCCCC(=O)OCC`: the Potency result is “inactive”.

As to `COc1c2occc2c(OC)c2c(=O)cc(C)oc12`, the Potency entry was “inactive”.

For `Cc1c(F)c(N2CCNC(C)C2)cc2c1c(=O)c(C(=O)O)cn2C1CC1` (stereo not given), the Potency result was “inactive”.

Regarding `c1ccc(CNCCNCc2ccccc2)cc1`, the Potency entry is “inactive”.

On to `CCCCOc1ccc(C(=O)CCN2CCCCC2)cc1`, for which the Potency entry is “inactive”.

On to `COc1ccc(CN2CCN(C(c3ccc(F)cc3)c3ccc(F)cc3)CC2)c(OC)c1OC`, for which the Potency result was “inactive”.

`CN1C(CCl)Nc2cc(Cl)c(S(N)(=O)=O)cc2S1(=O)=O` (stereo not given): the Potency result is “inactive”.

For `CCC(C(=O)OCCN(CC)CC)c1ccccc1` (stereo not given), the Potency entry is “inactive”.

For `Oc1ccc(Cl)c2cccnc12`, the Potency result is “inactive”.

As for `O=C(O)CNC(=O)c1ccccc1`, the Potency entry is “inactive”.

In the case of `CCOC(=O)OC(C)OC1=C(C(=O)Nc2ccccn2)N(C)S(=O)(=O)c2ccccc21` (stereo not given), the Potency entry is “inactive”.

`NC(CS)C(=O)O` (stereo not given): the Potency result is “inactive”.

`Cc1cccn2c(=O)c(-c3nnn[nH]3)cnc12`: the Potency result was “inactive”.

For the compound `CC1=C(C(=O)OC(C)C)C(c2cccc([N+](=O)[O-])c2)C(C(=O)OC2CN(C(c3ccccc3)c3ccccc3)C2)=C(N)N1` (stereo not given), the Potency result was “inactive”.

On to `CCOC(=O)/C=C(C)/C=C/C=C(C)/C=C/c1c(C)cc(OC)c(C)c1C`, for which the Potency result was “inactive”.

On to `CCOC(=O)c1cccc(N)c1`, for which the Potency result is “inactive”.

On to `Cc1c(N(C)CS(=O)(=O)O)c(=O)n(-c2ccccc2)n1C`, for which the Potency result is “inactive”.

Regarding `NCCc1ccn[nH]1`, the Potency result is “inactive”.

Take `O=C1c2ccccc2C(=O)C1c1ccccc1`: the Potency entry is “inactive”.

For `NC(CO)(CO)CO`, the Potency entry was “inactive”.

`C#C[C@]1(OC(C)=O)CC[C@H]2[C@@H]3CCC4=C[C@@H](OC(C)=O)CC[C@@H]4[C@H]3CC[C@@]21C`: the Potency entry was “inactive”.

For the compound `O=C(COc1ccc(Cl)cc1)N1CCN(Cc2ccc3c(c2)OCO3)CC1`, the Potency result was “inactive”.

On to `CN(C)CCCOc1nn(Cc2ccccc2)c2ccccc12`, for which the Potency entry was “inactive”.

In the case of `CCCCN1CCCC1C(=O)Nc1c(C)cc(C)cc1C` (stereo not given), the Potency result was “inactive”.

`CCCCc1nc(Cl)c(CO)n1Cc1ccc(-c2ccccc2-c2nn[nH]n2)cc1`: the Potency entry is “inactive”.

For the compound `C[C@H](O)C(=O)Nc1c(I)c(C(=O)NC(CO)CO)c(I)c(C(=O)NC(CO)CO)c1I`, the Potency entry was “inactive”.

Regarding `C[C@@H](CN(C)C)CN1c2ccccc2Sc2ccccc21`, the Potency result is “inactive”.

Turning to `CCN(CC)C(=O)N1CCN(C)CC1`, the Potency result is “inactive”.

Turning to `C[C@]12C=CC(=O)C=C1[C@@H](F)C[C@@H]1[C@@H]2[C@@H](O)C[C@@]2(C)[C@H]1CC[C@]2(O)C(=O)CO`, the Potency entry is “inactive”.

As for `CCCCC(CC)CN=C(N)NC(N)=NCCCCCCN=C(N)NC(N)=NCC(CC)CCCC` (stereo not given), the Potency entry was “inactive”.

Take `CCCCCCCCCCCCCCCC[N+](C)(C)CCN(Cc1ccc(OC)cc1)c1ncccn1`: the Potency entry was “inactive”.

`O=C1OC2(c3ccc(O)cc3Oc3cc(O)ccc32)c2ccccc21`: the Potency result is “inactive”.

Regarding `Cc1c(C)n(CCN(C)C)c2ccc(C(=O)OCCN(C)C)cc12`, the Potency result is “inactive”.

As to `O=C1[C@H]2CCCC[C@H]2C(=O)N1CCCCN1CCN(c2nsc3ccccc23)CC1`, the Potency result is “inactive”.
